This is a sample that favours compounds with a hit; in the whole collection about 4.1% have one here.
NSD2 inh – inhibitors of human histone methyltransferase NSD2; O96028; actives 0.54% (n = 310,000); NSD2 peptide methylation, AlphaScreen, 120 min; inhibition, % at 12.5 µM; in the data active = inhibition above about 50%
ALR inh – blocks human ALR sulfhydryl oxidase activity; P55789; purified ALR, DTT oxidation, H2O2 HRP-luminol luminescence; inhibition, % (no concentration beside the values); actives 3.8% (n = 290,000); AID 485317;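 active = mean replicate inhibition above about 79%, with every replicate also reaching it, limit read from the data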
HIV Env fusion – inhibitors of HIV Env-mediated cell fusion | HeLa-JRFL Env/CEM21 cell fusion, luciferase | inhibition, % at 12.3 µM | actives 1.1% (n = 360,000);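 active = mean replicate inhibition score of at least 50 and every replicate individually at or above 50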;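 also: 0% = plate neutral controls and 100% = maraviroc near 300 nM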
F508del corr – correctors of CFTR F508del function in bronchial epithelial cells; CFBE cells, YFP halide quenching; stimulated with forskolin plus potentiator P3; % fluorescence drop versus neutral controls; actives 0.36% (n = 350,000); activity (quench increase), % at 7.58 µM;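 active = mean added fluorescence quench of at least 8% versus neutral control, with both replicates also reaching 8%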;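 also: cells transiently co-express mutant CFTR-F508del with the halide-sensitive YFP; corrector assay measuring rescue of mutant channel to the surface after 24 h compound exposure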
CASP6 VEID inh – caspase-6 (human) enzyme inhibition. P55212. purified caspase-6, Z-VEID-R110 cleavage fluorescence. inhibition, % at 12.5 µM. actives 0.53% (n = 350,000). AID 686996;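 active = mean inhibition across replicates at least about 35%, with every replicate also reaching that limit, limit read from the data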;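 also: 0% = median of neutral control wells and 100% = no fluorescence left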
Target sequence (P55212 24-179 limits assumed): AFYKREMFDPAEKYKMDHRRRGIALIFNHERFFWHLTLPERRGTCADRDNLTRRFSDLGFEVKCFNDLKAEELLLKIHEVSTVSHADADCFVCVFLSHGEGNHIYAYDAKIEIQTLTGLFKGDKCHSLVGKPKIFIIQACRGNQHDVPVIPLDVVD
Target sequence (P55212 194-293 limits assumed): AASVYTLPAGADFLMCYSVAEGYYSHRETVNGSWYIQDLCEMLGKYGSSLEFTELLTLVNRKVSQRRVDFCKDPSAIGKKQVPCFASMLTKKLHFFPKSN
PglD inh – blocks C. jejuni PglD acetyltransferase activity; purified PglD enzyme, DTNB colorimetric CoA detection; inhibition, % at 12.5 µM; actives 0.098% (n = 360,000); AID 602405; in the data active = inhibition above about 16%, passing the limit was not always enough
An asterisk follows results filed as active; ? = inconclusive; · = no result given; [ ] = another dose, or the depositor's remark.

SMILES | NSD2 inh | ALR inh | HIV Env fusion | F508del corr | CASP6 VEID inh | PglD inh
COc1cc(C2Nc3ccccc3C(=O)N2c2ccccc2OC)ccc1O (configuration not stated) | -1 | 29 | · | · | · | 2
O=C(C[C@H]1C=C[C@H](NC(=O)Nc2cc(F)ccc2F)[C@@H](CO)O1)NCCCN1CCOCC1 | · | · | 21[16.7 µM] | 4 | 0 | 3
Cc1nn(-c2ccccc2)c2nc(-c3ccco3)cc(C(=O)O)c12 | 24 | 97* | · | · | · | 6
N#C/C(=C\c1ccc(O)cc1)C(=O)N1CCCC1 | 0 | 81* | 7 | 5 | 5 | -1
CCCC#Cc1ccc2c(c1)O[C@@H](CN(C)Cc1ccc3c(c1)OCO3)[C@@H](C)CN([C@H](C)CO)S2(=O)=O | · | · | 12[16.7 µM] | 2 | 1 | 1
COc1cccc(C#Cc2ccc([C@H]3[C@@H](CO)N(C(=O)C4CCCC4)[C@H]3C#N)cc2)c1 | · | · | 69*[16.7 µM] | 3 | -1 | ·
Fc1ccc(-n2c(-c3cc(C4CC4)[nH]n3)n[nH]c2=S)cc1Cl | 4 | ? | -10 | 1 | 1 | ·
COC(=O)c1c(N)sc2c1CC(C)(C)OC2 | -5 | 98* | 3 | 0 | -4 | 1
Cc1csc(=O)n1CC(=O)OCC(=O)NCc1ccc(F)cc1 | -1 | 0 | -8 | -5 | 59* | 2
COc1ccccc1NC(=O)CSC1=NC(=O)C(NC(C)=O)C(=O)N1 (configuration not stated) | 2 | · | · | · | · | 2
C[C@H]1CCCCO[C@@H](CN(C)CC2CCCCC2)[C@@H](C)CN([C@@H](C)CO)C(=O)c2cc(NC(=O)Cc3ccccc3)ccc2O1 | · | · | 14[16.7 µM] | -2 | -1 | 0
CCCC(=O)Nc1ccc(NC(=O)CCc2ccccc2)cn1 | · | -7 | -9 | · | · | -3
CCN(CC)c1ccc(NC(=O)CSc2nc(C)cc(=O)[nH]2)cc1 | · | 99* | 8 | 1 | 5 | ·
Cc1cccc(S(=O)(=O)N2C[C@H](O)COC[C@H]3O[C@H](CC(=O)N4CCN(C)CC4)CC[C@@H]32)c1 | · | · | · | 1 | -1 | 5
Cc1ccccc1CN(c1ccc(C(=O)Nc2ccccc2C(=O)NCc2ccco2)cc1)S(C)(=O)=O | 0 | -11 | 61* | · | · | -6
O=C(CCN1CCCCC1)N[C@@H]1CC[C@H](CCn2cc(-c3ccccc3)nn2)O[C@@H]1CO | · | · | -8[16.7 µM] | 2 | -1 | 3
Cc1ccc(OC(=S)Nc2ccc(O)cc2)cc1 | 39 | 99* | · | · | · | ·
COc1cc(C(=O)NCC2CCCO2)ccc1OCc1c(C)noc1C (configuration not stated) | -1 | 4 | 18 | · | · | 3
O=C(C[C@H]1C[C@H]2c3cc(NC(=O)Cc4ccncc4)ccc3O[C@H]2[C@@H](CO)O1)NCc1ccncc1 | · | · | 93*[16.7 µM] | -1 | 0 | -2
O=C(c1ccc2[nH]ccc2c1)N1CCCC(Nc2ccccc2)C1 (configuration not stated) | 2 | 99* | -2 | -6 | 0 | -6
CCOC(=O)N1CCN(C2CCCN(C(=O)c3ccccc3C(F)(F)F)C2)CC1 (configuration not stated) | -1 | · | 21 | -1 | -1 | -1
CN(C)C(=O)[C@H]1[C@H](CO)[C@H]2Cn3c(ccc(-c4cccc(F)c4)c3=O)[C@H]2N1C(=O)c1ccccn1 | · | · | · | -5 | -1 | 2
CC1=NN(c2ccccc2)C(=O)C1N=Nc1cccc(O)c1 (configuration not stated) | 2 | -25 | -61 | 19* | -1 | -4
O=C(NC1CCCCC1)C(c1ccc(Cl)cc1)N(C(=O)c1cnccn1)c1ccc2c(c1)OCO2 (configuration not stated) | -1 | -15 | 83* | · | · | ·
Cc1ccc(NC(=O)CSc2nn(-c3ccc(Cl)cc3)c(=S)s2)cc1S(=O)(=O)N(C)C | -1 | 37 | 83* | · | 2 | -1
COc1ccc(-c2ccc([C@H]3[C@@H](CO)N(C(=O)C4CCC4)[C@H]3C#N)cc2)cc1 | · | · | -13[16.7 µM] | -1 | 1 | -4
c1cncc(CN=C2Nc3ccccc3CS2)c1 | 0 | 98* | -2 | 3 | · | ·
Cc1nc2c3ccccc3nc(NNC(=O)CCC(=O)NCCN3CCN(c4ccccc4)CC3)n2n1 | 1 | 98* | 3 | -5 | -2 | -4

Assay outcomes deposited in PubChem BioAssay by Broad Institute.
